Of roughly 7,900 targets only a part is listed; those with a hit were picked by preference. About 0.6% of all pairs of compound and target were hits.
Columns and labels:
Assay in all cases: log2 fold change, soluble protein after heating vs DMSO (PISA); higher = thermal stabilisation; K562 cells, 10 uM, 30 min; active = over 0.2 and 3.5 SD of the protein, either way, in both replicates (recomputed)
[1] = compound: C1=CC=C(C=C1)[C@H](COC2=CC3=C(C=C2)NC(=O)N3)NC(=O)C4=CC=CN(C4=O)CC5=CC(=C(C=C5)F)F
Method in brief: (§1)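 Soluble protein was quantified by TMTpro 16plex LC-MS/MS after channel sums were equalised. It was obtained as the supernatant after 21,000xg for 90 min from pooled aliquots of K562 cells (2×10^6 cells/mL, 10 μM compound, 30 min) heated for 3 min across 48°C-58°C and extracted in PBS with 0.5% NP-40 at 4°C. Thermal stability values are relative to control samples and come from duplicates. They are given as log2 fold changes.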

[2] = compound: CC1=C(SC2=C1C(=N[C@H](C3=NN=C(N32)C)CC(=O)N)C4=CC=C(C=C4)Cl)C
Method in brief: as §1

[3] = compound: CC1=C2C(=CC=C1)N=C(N(C2=O)C3=CC=CC=C3C)CN4C=NC5=C(N=CN=C54)N
Method in brief: as §1

[4] = compound: Cc1sc2c(c1C)C(c1ccc(Cl)cc1)=N[C@@H](CC(=O)OC(C)(C)C)c1nnc(C)n1-2
Method in brief: as §1

[5] = compound: c1ccc([C@@H]2C[C@H]2NC2CCNCC2)cc1
Method in brief: as §1

Measured: log2 fold change

LEO1 (UniProt Q8WVC0)
inactive: [1] -0.009 | [2] 0.046 | [3] -0.009 | [4] -0.016 | [5] -0.011

MIA2 (UniProt Q96PC5)
inactive: [1] -0.036 | [2] 0.041 | [3] 0.02 | [4] 0.029 | [5] 0.027

MICU2 (UniProt Q8IYU8)
Sequence of UniProt Q8IYU8 (Q8IYU8 whole entry, looked up): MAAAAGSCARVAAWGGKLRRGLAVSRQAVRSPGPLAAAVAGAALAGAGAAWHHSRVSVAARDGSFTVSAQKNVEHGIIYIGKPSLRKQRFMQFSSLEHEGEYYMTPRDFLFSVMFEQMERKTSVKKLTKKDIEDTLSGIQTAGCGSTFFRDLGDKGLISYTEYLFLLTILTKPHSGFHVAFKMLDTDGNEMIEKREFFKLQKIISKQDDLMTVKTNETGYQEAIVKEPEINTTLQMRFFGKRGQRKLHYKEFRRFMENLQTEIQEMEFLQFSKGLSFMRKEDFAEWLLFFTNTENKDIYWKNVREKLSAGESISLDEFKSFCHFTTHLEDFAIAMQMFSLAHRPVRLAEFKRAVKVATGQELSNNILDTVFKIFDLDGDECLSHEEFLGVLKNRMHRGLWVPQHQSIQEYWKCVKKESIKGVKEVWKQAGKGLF
inactive: [1] 0.013 | [2] -0.037 | [3] -0.123 | [4] -0.029 | [5] 0.021

LAMP2 (UniProt P13473)
Sequence of UniProt P13473 (P13473 whole entry, looked up): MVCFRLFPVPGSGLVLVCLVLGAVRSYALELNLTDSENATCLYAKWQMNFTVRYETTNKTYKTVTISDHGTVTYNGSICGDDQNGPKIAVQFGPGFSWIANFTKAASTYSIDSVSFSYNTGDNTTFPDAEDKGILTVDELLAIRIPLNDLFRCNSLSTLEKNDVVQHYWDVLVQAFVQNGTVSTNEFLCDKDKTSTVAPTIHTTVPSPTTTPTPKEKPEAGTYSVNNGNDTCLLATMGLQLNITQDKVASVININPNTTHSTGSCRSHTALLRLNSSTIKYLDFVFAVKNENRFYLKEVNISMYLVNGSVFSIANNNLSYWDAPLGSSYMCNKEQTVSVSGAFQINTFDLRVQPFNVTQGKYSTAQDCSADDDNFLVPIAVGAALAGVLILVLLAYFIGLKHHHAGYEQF
inactive: [1] 0.022 | [2] -0.006 | [3] -0.041 | [4] -0.078 | [5] 0.074

KCTD10 (UniProt Q9H3F6)
inactive: [1] -0.014 | [2] -0.009 | [3] 0.007 | [4] -0.01 | [5] 0.03

LONP2 (UniProt Q86WA8)
inactive: [1] -0.036 | [2] 0.009 | [3] 0.02 | [4] 0.009 | [5] -0.147

LRBA (UniProt P50851)
inactive: [1] -0.016 | [2] 0.05 | [3] 0.088 | [4] 0 | [5] -0.023

MFGE8 (UniProt Q08431)
inactive: [1] 0.005 | [2] -0.051 | [3] -0.091 | [4] -0.068 | [5] -0.129

MAP2K7 isoform 4 (UniProt O14733)
inactive: [1] -0.009 | [2] 0.029 | [3] 0.065 | [4] 0.013 | [5] 0.044

ILK (UniProt Q13418)
inactive: [1] -0.081 | [2] 0.017 | [3] 0.132 | [4] 0.053 | [5] -0.087

LARP7 isoform 3 (UniProt Q4G0J3)
inactive: [1] 0.018 | [2] -0.032 | [3] 0.045 | [4] -0.048 | [5] 0.027

IRAK4 (UniProt Q9NWZ3)
Sequence of UniProt Q9NWZ3 (Q9NWZ3 whole entry, looked up): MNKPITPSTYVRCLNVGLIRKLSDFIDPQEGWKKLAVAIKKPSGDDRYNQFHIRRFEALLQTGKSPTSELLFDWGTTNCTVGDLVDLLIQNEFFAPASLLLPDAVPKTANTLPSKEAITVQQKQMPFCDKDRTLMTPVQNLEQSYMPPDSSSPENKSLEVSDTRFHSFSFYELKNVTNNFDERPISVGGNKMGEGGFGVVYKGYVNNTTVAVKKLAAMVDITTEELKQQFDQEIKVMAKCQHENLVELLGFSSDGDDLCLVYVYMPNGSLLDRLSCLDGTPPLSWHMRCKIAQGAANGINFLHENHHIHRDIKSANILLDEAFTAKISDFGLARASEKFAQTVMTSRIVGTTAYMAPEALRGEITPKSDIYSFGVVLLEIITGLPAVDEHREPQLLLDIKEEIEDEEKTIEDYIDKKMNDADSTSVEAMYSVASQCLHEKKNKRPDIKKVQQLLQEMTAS
inactive: [1] -0.077 | [2] -0.006 | [3] 0.009 | [4] -0.012 | [5] -0.056

MCU (UniProt Q8NE86)
inactive: [1] -0.02 | [2] 0.035 | [3] 0.038 | [4] -0.018 | [5] -0.013

KPNB1 (UniProt Q14974)
inactive: [1] -0.035 | [2] -0.018 | [3] -0.024 | [4] 0.001 | [5] -0.021

IPO13 (UniProt O94829)
inactive: [1] -0.005 | [2] 0.008 | [3] 0.098 | [4] 0.037 | [5] 0.034

MEAK7 (UniProt Q6P9B6)
inactive: [1] -0.009 | [2] 0.051 | [3] 0.042 | [4] -0.009 | [5] -0.048

KIF3B (UniProt O15066)
inactive: [1] -0.068 | [2] -0.014 | [3] 0.028 | [4] 0.09 | [5] -0.054

IGF2R (UniProt P11717)
inactive: [1] 0.013 | [2] 0.007 | [3] -0.008 | [4] 0.001 | [5] -0.002

LARP1 (UniProt Q6PKG0)
inactive: [1] 0.002 | [2] -0.046 | [3] -0.046 | [4] 0.151 | [5] -0.002

LMBR1 isoform 3 (UniProt Q8WVP7)
inactive: [1] -0.194 | [2] 0.147 | [3] -0.134 | [4] -0.349 | [5] 0.078

ITPRIP (UniProt Q8IWB1)
inactive: [1] -0.024 | [2] 0.096 | [3] 0.054 | [4] -0.081 | [5] 0.027

INPP5B (UniProt P32019)
inactive: [1] -0.067 | [2] 0.056 | [3] 0.024 | [4] 0.086 | [5] -0.035

L2HGDH (UniProt Q9H9P8)
Sequence of UniProt Q9H9P8 (Q9H9P8 whole entry, looked up): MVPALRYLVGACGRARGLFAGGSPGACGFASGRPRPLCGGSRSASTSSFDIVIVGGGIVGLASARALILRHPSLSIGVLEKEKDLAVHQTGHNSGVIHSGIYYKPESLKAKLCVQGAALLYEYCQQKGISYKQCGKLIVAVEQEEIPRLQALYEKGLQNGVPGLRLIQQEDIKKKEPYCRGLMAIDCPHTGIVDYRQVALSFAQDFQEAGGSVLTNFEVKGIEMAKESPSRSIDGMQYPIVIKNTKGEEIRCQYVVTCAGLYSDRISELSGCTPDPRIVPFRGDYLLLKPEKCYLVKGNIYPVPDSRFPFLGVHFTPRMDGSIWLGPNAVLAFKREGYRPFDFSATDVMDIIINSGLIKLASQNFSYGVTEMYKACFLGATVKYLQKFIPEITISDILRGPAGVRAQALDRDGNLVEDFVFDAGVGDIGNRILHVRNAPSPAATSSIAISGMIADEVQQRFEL
inactive: [1] -0.031 | [2] 0.07 | [3] 0.078 | [4] 0.018 | [5] -0.029

MED25 isoform 3 (UniProt Q71SY5)
inactive: [1] -0.12 | [2] 0.06 | [3] -0.14 | [4] -0.128 | [5] -0.257

LMBRD2 (UniProt Q68DH5)
inactive: [1] 0.029 | [2] 0.084 | [3] 0.06 | [4] -0.12 | [5] -0.035

LIMA1 isoform 4 (UniProt Q9UHB6)
inactive: [1] 0.002 | [2] 0.014 | [3] -0.002 | [4] -0.028 | [5] 0.034

MAPK14 isoform 2 (UniProt Q16539)
inactive: [1] -0.067 | [2] 0.139 | [3] 0.077 | [4] -0.011 | [5] -0.043

IPO7 (UniProt O95373)
inactive: [1] -0.082 | [2] 0.031 | [3] 0.069 | [4] -0.025 | [5] 0.003

LYPLA2 (UniProt O95372)
inactive: [1] 0.033 | [2] 0.056 | [3] -0.023 | [4] -0.161 | [5] -0.08

KIF13A (UniProt Q9H1H9)
inactive: [1] 0.022 | [2] 0.039 | [3] 0.054 | [4] -0.059 | [5] -0.027

IGFBP2 (UniProt P18065)
inactive: [1] -0.121 | [2] -0.101 | [3] 0.131 | [4] -0.295 | [5] 0.062

KPNA4 (UniProt O00629)
inactive: [1] -0.017 | [2] 0.004 | [3] 0.035 | [4] 0.004 | [5] 0.009

LPIN1 isoform 7 (UniProt Q14693)
inactive: [1] -0.071 | [2] 0.086 | [3] 0.071 | [4] 0.02 | [5] 0.023

LDAH isoform 2 (UniProt Q9H6V9)
inactive: [1] -0.125 | [2] 0.019 | [3] 0.086 | [4] 0.174 | [5] -0.059

MGST1 (UniProt P10620)
Sequence of UniProt P10620 (P10620 whole entry, looked up): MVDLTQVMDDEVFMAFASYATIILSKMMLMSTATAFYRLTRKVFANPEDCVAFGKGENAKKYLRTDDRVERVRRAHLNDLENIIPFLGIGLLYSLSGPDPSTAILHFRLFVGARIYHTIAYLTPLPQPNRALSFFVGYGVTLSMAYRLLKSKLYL
inactive: [1] -0.061 | [2] 0.032 | [3] -0.11 | [4] 0.05 | [5] 0.008

LMNB2 (UniProt Q03252)
inactive: [1] 0.04 | [2] 0.052 | [3] 0.062 | [4] -0.04 | [5] 0.053

LRPPRC (UniProt P42704)
inactive: [1] -0.312 | [2] -0.059 | [3] 0.257 | [4] -0.031 | [5] -0.05

LSR (UniProt Q86X29)
inactive: [1] -0.016 | [2] 0.033 | [3] 0.006 | [4] -0.034 | [5] 0.015

LNPK (UniProt Q9C0E8)
inactive: [1] 0.015 | [2] 0.015 | [3] 0.009 | [4] -0.01 | [5] 0.016

MAD2L1 (UniProt Q13257)
Sequence of UniProt Q13257 (Q13257 whole entry, looked up): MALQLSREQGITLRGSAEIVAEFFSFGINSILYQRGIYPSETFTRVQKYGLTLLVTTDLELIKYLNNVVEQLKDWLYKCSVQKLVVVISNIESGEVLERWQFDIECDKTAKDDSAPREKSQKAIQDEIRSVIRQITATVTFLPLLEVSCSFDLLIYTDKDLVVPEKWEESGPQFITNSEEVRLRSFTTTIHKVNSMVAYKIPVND
inactive: [1] -0.045 | [2] 0.077 | [3] 0.067 | [4] -0.021 | [5] -0.019

MAGOHB (UniProt Q96A72)
Sequence of UniProt Q96A72 (Q96A72 whole entry, looked up): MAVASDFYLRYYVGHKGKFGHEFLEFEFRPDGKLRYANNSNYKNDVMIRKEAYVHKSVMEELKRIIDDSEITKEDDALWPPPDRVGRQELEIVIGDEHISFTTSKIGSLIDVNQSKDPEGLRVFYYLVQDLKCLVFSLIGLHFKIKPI
inactive: [1] 0.02 | [2] 0.042 | [3] 0.079 | [4] -0.153 | [5] -0.129

KTN1 (UniProt Q86UP2)
inactive: [1] 0.005 | [2] -0.012 | [3] 0.019 | [4] 0.036 | [5] 0.001

KIAA1324L (UniProt A8MWY0)
Sequence of UniProt A8MWY0 (A8MWY0 whole entry, looked up): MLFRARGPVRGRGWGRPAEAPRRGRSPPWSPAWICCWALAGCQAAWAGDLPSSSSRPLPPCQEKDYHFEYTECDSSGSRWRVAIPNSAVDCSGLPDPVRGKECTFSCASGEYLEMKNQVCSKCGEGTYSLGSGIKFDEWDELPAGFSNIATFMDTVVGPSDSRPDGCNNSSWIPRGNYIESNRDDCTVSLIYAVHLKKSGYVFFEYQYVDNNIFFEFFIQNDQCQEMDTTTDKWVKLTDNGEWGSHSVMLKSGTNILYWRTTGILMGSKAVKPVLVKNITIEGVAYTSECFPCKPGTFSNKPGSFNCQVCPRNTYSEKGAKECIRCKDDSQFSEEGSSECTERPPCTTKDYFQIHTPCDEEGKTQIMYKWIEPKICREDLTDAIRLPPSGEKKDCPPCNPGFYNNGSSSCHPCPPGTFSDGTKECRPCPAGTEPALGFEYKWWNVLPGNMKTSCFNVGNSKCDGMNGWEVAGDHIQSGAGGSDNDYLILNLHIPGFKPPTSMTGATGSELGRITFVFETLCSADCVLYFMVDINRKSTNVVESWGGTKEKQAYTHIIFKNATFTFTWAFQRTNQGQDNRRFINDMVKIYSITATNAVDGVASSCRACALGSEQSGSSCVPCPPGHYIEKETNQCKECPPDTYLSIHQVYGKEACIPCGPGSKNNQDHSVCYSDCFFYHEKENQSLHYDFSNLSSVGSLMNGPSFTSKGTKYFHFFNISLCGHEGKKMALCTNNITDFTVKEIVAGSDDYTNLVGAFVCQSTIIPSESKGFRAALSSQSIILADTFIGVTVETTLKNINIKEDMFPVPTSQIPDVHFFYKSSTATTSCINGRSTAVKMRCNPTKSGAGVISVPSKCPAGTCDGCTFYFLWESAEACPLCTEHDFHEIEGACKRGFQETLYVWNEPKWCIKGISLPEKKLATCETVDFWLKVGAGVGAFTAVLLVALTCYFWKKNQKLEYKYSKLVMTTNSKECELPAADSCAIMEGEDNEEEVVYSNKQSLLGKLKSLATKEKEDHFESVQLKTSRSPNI
inactive: [1] 0.041 | [2] 0.044 | [3] 0 | [4] -0.001 | [5] 0.035

IPO11 isoform 2 (UniProt Q9UI26)
Sequence of UniProt Q9UI26 (Q9UI26 whole entry, looked up): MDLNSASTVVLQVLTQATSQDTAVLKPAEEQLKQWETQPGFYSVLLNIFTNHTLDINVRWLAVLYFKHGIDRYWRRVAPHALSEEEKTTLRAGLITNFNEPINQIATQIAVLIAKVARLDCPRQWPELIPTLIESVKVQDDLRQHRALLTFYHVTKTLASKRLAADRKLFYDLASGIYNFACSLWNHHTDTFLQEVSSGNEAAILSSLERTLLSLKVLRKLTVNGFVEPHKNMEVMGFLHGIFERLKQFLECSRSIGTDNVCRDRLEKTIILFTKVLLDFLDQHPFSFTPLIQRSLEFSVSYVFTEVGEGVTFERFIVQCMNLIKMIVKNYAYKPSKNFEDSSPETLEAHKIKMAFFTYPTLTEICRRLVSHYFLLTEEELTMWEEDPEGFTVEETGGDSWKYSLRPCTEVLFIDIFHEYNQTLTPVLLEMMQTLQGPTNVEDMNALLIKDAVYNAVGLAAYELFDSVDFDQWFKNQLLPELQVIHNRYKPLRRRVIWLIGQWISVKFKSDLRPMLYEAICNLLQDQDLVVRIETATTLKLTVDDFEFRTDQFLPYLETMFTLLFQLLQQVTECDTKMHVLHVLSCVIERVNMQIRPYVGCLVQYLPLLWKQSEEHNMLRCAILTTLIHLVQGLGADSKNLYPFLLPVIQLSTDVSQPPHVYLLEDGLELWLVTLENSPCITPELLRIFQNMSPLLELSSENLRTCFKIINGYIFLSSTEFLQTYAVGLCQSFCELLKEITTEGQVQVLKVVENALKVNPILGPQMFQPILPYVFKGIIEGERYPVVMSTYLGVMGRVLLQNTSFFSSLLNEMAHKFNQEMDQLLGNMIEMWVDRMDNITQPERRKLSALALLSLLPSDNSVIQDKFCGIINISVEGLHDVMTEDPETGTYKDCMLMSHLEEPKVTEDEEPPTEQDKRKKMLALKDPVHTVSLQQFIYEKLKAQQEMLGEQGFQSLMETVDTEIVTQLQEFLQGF
inactive: [1] 0.048 | [2] 0.064 | [3] 0.01 | [4] 0.013 | [5] 0.001

IWS1 (UniProt Q96ST2)
inactive: [1] -0.01 | [2] 0.08 | [3] 0.037 | [4] 0.045 | [5] -0.035

LSS (UniProt P48449)
inactive: [1] -0.077 | [2] 0.059 | [3] 0.127 | [4] -0.018 | [5] 0.087

LEMD2 (UniProt Q8NC56)
Sequence of UniProt Q8NC56 (Q8NC56 whole entry, looked up): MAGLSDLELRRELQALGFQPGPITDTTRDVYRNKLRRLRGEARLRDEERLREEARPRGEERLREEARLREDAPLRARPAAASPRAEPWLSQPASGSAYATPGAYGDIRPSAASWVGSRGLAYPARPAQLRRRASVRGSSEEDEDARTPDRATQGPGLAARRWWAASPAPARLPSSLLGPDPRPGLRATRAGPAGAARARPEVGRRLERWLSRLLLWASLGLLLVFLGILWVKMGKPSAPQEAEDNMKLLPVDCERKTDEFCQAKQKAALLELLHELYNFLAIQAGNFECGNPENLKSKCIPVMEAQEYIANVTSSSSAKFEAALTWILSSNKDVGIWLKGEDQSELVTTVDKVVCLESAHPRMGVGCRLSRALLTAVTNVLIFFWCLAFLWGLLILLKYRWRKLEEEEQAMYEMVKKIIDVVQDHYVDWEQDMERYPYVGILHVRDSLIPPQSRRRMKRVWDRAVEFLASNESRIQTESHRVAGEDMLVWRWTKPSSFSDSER
inactive: [1] -0.031 | [2] 0.136 | [3] 0.114 | [4] -0.017 | [5] 0.005

MARK3 (UniProt P27448)
inactive: [1] -0.042 | [2] 0.039 | [3] 0.104 | [4] 0.121 | [5] 0.004

KEL (UniProt P23276)
inactive: [1] -0.067 | [2] 0.003 | [3] 0.017 | [4] 0.019 | [5] 0.067

KIFBP (UniProt Q96EK5)
inactive: [1] -0.075 | [2] 0.025 | [3] 0.06 | [4] -0.058 | [5] 0.005

KLHL18 (UniProt O94889)
inactive: [1] 0.014 | [2] 0.101 | [3] 0.135 | [4] 0.017 | [5] -0.021

KCTD2 (UniProt Q14681)
inactive: [1] 0.008 | [2] -0.01 | [3] 0.022 | [4] 0.195 | [5] 0.158

MEPCE (UniProt Q7L2J0)
inactive: [1] 0.017 | [2] 0.001 | [3] 0.064 | [4] 0.028 | [5] 0.008

LENG8 (UniProt Q96PV6)
inactive: [1] 0.036 | [2] 0.177 | [3] -0.356 | [4] -0.028 | [5] 0.022

Reference: the supplement of paper PMC10849652
